Laboratory results taken from PubChem BioAssay (NCATS).
Records with an inconclusive call do not appear. Active and inactive are the calls of the source. Unless noted, the call rests on the fitted dose curve; in most records, active means well fitted curve in either direction with a large enough effect (not every such curve was filed as active); inconclusive means small, poorly fitted or top-dose-only effect, or another doubt; inactive means flat fitted curve, though single readings scatter.

Assays:
[1] = target: Lysosomal acid glucosylceramidase (Homo sapiens) (UniProt P04062); experiment: Glucocerebrosidase-p2 (AID 348; in the data active means potency below about 10 µM; further: potency means the concentration at half of the fitted maximal effect); conditions: purified GBA, blue fluorogenic substrate, 40 min
Chain of Lysosomal acid glucosylceramidase (Homo sapiens) (P04062 whole entry, looked up): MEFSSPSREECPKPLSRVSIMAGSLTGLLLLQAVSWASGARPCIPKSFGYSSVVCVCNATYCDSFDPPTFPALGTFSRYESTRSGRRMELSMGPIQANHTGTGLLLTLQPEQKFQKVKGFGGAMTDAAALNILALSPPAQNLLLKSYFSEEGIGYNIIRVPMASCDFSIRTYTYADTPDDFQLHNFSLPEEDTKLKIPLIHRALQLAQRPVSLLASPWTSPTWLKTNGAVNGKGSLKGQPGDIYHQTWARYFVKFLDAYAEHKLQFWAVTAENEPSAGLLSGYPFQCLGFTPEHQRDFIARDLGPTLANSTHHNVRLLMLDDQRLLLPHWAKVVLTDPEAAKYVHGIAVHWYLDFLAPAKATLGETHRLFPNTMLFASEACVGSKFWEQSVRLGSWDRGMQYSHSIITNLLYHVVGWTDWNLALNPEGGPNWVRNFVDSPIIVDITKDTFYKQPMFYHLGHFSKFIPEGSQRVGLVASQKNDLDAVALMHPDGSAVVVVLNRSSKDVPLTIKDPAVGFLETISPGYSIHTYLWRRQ
Method in brief: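 Compounds titrated from 0.6 nM upwards against 0.2 nM enzyme in pH 5.9 citric acid/KH2PO4, taurocholate, tween-20; blue fluorogenic substrate 80 uM, 40 min room temperature, stopped and read Ex 365/Em 440 for AC50.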

[2] = AP1 Signaling Pathway (AID 357);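 further: ME-180 reporter cells stimulated with EGF at its EC50 level; on the % scale 0 is the no-effect control and ±100 the full control effect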
Method in brief: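 A ratiometric CCF4 readout (405 nm excitation; 460 and 530 nm emission) quantified AP-1-driven beta-lactamase in ME-180 cells after 5 h with compound and EC50 EGF; AC50 values were derived for activators and inhibitors.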

[3] = Stat Signaling Pathway (AID 446);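 further: ME-180 cervical cancer cells given 40 pM IL-6 alongside compound; SIE-controlled beta-lactamase reporter measured as 460/530 nm FRET emission ratio; on the % scale 0 is the no-effect control and ±100 the full control effect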
Method in brief: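 Reporter line: ME-180 cervical carcinoma, SIE-beta-lactamase. Treatment: compound with 40 pM IL-6, 5 hrs, 37 C, in low-serum OPTI-MEM with 10 mM HEPES pH 7.3. Detection: 460/530 nm fluorescence.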

[4] = target: Glucocorticoid receptor (Homo sapiens) (UniProt P04150); experiment: GR-EFC Redistribution (AID 451; calls by dose curve; further: potency means the concentration at half of the fitted maximal effect); conditions: CHO-K1 GR-EFC translocation, beta-gal luminescence, 2 h
Chain of Glucocorticoid receptor (Homo sapiens) (P04150 whole entry, looked up, the tested form may be a part): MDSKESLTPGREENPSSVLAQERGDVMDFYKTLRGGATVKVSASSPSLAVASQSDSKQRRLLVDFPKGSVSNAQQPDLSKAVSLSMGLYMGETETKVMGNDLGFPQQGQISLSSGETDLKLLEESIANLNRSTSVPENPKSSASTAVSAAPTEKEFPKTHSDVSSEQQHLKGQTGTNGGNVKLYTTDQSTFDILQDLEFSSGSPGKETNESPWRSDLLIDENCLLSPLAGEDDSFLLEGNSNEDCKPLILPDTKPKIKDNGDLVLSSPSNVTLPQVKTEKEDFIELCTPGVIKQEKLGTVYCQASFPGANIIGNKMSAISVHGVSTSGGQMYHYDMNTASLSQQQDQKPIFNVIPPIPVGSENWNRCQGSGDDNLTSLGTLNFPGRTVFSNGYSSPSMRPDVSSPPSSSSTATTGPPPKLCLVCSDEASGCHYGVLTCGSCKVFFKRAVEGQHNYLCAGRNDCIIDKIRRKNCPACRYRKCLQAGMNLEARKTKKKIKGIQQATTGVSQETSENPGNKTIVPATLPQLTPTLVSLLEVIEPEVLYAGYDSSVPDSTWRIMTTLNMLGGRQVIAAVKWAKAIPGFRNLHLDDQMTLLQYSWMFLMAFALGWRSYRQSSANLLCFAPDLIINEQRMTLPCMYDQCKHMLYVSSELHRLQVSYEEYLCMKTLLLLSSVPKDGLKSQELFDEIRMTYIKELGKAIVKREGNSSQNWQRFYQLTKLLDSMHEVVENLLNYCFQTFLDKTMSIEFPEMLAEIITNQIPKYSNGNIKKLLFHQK
Method in brief: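 CHO-K1 cells expressing nuclear EA and GR-ED fragments of b-gal; compounds titrated up to 46 uM final, 2 h at 37 C. GR nuclear translocation read as complemented b-gal luminescence after 1 h RT detection.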

[5] = target: Mitogen-activated protein kinase 10 (Mus musculus) (UniProt Q61831); experiment: JNK3 AlphaScreen Assay (AID 530);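 further: kinase came from lysate of stimulated human HepG2 cells; signal reports phosphorylation of biotinylated GST-cJun 1-79 at Ser73 with 10 µM ATP; on the % scale 0 is the no-effect control and ±100 the full control effect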
Method in brief: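 Pre-activated (IL-1β/TNFα) JNK3 in HepG2 lysates phosphorylates biotin-GST-cJun(1-79), 10 uM ATP; anti-phospho-cJun(Ser73) AlphaScreen read at room temperature, pH 7.6 Tris buffer. Compounds pre-incubated 15 min as titrations.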

[6] = target: 3',5'-cyclic-AMP phosphodiesterase 4B (Homo sapiens) (UniProt Q07343); experiment: qHTS Assay for Inhibitors of PDE-IV (AID 607; active means well fitted activation curve with a large enough effect in the main read-out, with a control signal flat, not every such curve was filed as active; further: % of control where 0% means no effect)
Chain of 3',5'-cyclic-AMP phosphodiesterase 4B (Homo sapiens) (Q07343 whole entry, looked up): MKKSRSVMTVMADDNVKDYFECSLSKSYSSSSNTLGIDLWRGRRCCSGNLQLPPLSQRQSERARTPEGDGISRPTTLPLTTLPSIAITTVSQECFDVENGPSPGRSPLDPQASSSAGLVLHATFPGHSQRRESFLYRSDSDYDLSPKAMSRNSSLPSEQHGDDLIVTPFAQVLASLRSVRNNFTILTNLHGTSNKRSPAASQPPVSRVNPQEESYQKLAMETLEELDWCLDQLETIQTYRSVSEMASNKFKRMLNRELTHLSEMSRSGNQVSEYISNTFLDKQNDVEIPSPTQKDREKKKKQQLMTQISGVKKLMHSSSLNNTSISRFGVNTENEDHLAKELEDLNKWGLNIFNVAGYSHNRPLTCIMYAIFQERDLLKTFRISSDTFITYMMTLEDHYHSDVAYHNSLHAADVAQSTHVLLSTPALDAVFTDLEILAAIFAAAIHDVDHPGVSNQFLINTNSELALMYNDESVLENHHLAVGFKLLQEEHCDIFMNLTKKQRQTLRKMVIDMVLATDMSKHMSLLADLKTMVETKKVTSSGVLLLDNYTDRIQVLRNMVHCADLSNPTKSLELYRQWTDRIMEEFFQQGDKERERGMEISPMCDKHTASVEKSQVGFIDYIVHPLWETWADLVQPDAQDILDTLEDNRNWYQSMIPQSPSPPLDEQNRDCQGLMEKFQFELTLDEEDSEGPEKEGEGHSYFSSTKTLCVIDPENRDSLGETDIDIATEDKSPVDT
Method in brief: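 Cell-based read-out of cAMP via a modified cyclic nucleotide-gated channel and membrane potential dye (535/590 nm) in HEK293 cells expressing PDE4 endogenously. Compounds tested up to 22.9 uM final; 100 uM RO 20-1724 reference.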

[7] = qHTS Assay for Lipid Storage Modulators (AID 1519; calls by dose curve); conditions: Drosophila S3 cells, BODIPY lipid droplet/cell ratio, laser cytometry, cells loaded with oleic acid; for activity change, negative = inhibition: at 57.5 µM (top of the series)
Method in brief: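 Cells seeded at 5,000 per well were treated with compounds over a concentration series and loaded with oleic acid (400 uM, as added). Lipid droplet fluorescence (488 nm excitation, 500-530 nm channel) was read by laser-scanning cytometry and normalized to 20 uM Triacsin C.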

[8] = Primary qHTS for small molecule stabilizers of the endoplasmic reticulum resident proteome: Secreted ER Calcium Modulated Protein (SERCaMP) assay (AID 1508630; active means well fitted curve in the direction sought with a large enough effect; an effect the other way counts as inactive or inconclusive; further: on the % scale 0 is the no-effect control and ±100 the full control effect)
Method in brief: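 GLuc-SERCaMP-expressing SH-SY5Y cells, pretreated 16 h with compound, are challenged with thapsigargin to empty ER calcium stores; after 4 h, coelenterazine is added directly to the medium and luminescence is imaged.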

[9] = test system: HIV-1 nucleocapsid protein NCp7 (binding to TG oligonucleotide); experiment: HIV Nucleocapsid (AID 346; call rule not given here;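 further: potency means the concentration at half of the fitted maximal effect; potency is for inhibitors that block NC binding and lower polarization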); conditions: HIV-1 NC / fluorescein-TGTGTGTG probe, fluorescence polarization
Method in brief: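 Fluorescence polarization readout: labelled TG4xF oligo (10 nM) with 100 nM nucleocapsid protein, high-salt (250mM NaCl) Hepes pH 7.5 buffer containing zinc and fresh reducing agents. Compounds added by pin tool; incubation 1 hr, room temperature.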

[10] = target: Cytochrome P450 1A2 (Homo sapiens) (UniProt P05177); experiment: p450-cyp1a2 (AID 410; calls by dose curve;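 further: -100% = full effect of reference inhibitor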)
Chain of Cytochrome P450 1A2 (Homo sapiens) (P05177 whole entry, looked up): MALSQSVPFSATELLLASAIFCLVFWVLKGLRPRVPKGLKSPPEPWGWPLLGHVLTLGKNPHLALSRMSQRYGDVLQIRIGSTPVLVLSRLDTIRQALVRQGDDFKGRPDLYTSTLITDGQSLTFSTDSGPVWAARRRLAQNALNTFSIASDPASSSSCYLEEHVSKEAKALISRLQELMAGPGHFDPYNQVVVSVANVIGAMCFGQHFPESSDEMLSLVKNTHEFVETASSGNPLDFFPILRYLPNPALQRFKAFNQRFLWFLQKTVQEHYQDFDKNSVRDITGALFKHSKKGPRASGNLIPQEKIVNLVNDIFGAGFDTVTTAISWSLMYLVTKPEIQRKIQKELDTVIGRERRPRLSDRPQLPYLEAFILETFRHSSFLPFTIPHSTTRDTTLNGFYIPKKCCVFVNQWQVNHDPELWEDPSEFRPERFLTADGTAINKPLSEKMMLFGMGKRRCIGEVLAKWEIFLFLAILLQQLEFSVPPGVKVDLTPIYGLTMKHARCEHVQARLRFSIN
Method in brief: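 Luminescent readout of luciferin formed from Luciferin-ME by human CYP1A2; data normalized against complete inhibition by 57 uM furafylline. Enzyme 20nM, substrate 100uM at Km, 100mM KPO4 buffer, 60 min reaction at room temperature.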

[11] = target: Cytochrome P450 3A4 (Homo sapiens) (UniProt P08684); experiment: qHTS Assay for Activators of Cytochrome P450 3A4 (AID 885; active means well fitted curve in the direction sought with a large enough effect; an effect the other way counts as inactive or inconclusive; further: nearly all actives have a fitted effect of over 65% in size; further: potency means the concentration at half of the fitted maximal effect)
Chain of Cytochrome P450 3A4 (Homo sapiens) (P08684 whole entry, looked up): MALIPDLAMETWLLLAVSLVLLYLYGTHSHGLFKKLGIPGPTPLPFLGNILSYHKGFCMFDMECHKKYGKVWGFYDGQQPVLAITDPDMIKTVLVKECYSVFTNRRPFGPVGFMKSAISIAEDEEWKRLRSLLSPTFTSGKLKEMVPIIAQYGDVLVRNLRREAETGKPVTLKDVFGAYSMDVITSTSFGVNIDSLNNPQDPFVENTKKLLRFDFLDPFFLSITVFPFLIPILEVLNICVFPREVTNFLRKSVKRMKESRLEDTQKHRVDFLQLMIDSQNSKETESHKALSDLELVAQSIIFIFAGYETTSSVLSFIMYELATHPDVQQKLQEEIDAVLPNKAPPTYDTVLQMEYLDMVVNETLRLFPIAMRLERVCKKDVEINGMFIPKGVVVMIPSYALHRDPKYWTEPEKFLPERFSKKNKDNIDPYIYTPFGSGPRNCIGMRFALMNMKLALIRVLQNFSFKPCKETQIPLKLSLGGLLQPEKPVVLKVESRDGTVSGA
Method in brief: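 Signal was normalized against complete inhibition by 57 uM ketoconazole. The reaction used 20nM CYP3A4 with 25uM Luciferin-PPXE, 10-min compound preincubation and a 60-min NADPH-supported step at RT.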

[12] = Confirmation and Secondary Assay for Modulators of Hemoglobin Beta Chain Splicing at IVS2 654 locus (AID 910; active means well fitted curve in the direction sought with a large enough effect; an effect the other way counts as inactive or inconclusive;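 further: HeLa cells stably carrying EGFP split by mutant beta-globin IVS2-654 intron; % of control where 0% means no effect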)
Method in brief: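 HeLa cells stably expressing EGFP interrupted by β-globin IVS2-654 intron, seeded overnight in Opti-MEM/2% FCS, then treated 2 days at 37 °C. Restored splicing read as total peak GFP intensity per well by laser scanning cytometry (488 nm excitation, 500–520 nm emission); 500 nM antisense PNA as control.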

[13] = Confirmation and Secondary Assay for Modulators of Hemoglobin Beta Chain Splicing at IVS2 705 locus (AID 930; active means well fitted curve in the direction sought with a large enough effect; an effect the other way counts as inactive or inconclusive;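 further: HeLa cells stably expressing the EGFP-705 splicing reporter; GFP fluorescence per well restored by corrected splicing of the IVS2-705 intron in EGFP; % of control where 0% means no effect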)
Method in brief: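 Splice-correction reporter: EGFP cDNA split by beta-globin intron 2 bearing the 705 mutation, stably in HeLa. Compound incubation 2 days, 37C; fluorescent objects 5-250 µm summed per well.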

[14] = target: Ubiquitin carboxyl-terminal hydrolase 1 (Homo sapiens) (UniProt O94782); experiment: Inhibitors of USP1/UAF1: Pilot qHTS (AID 504865; active means well fitted curve in the direction sought with a large enough effect; an effect the other way counts as inactive or inconclusive;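 further: rhodamine fluorescence freed from ubiquitin-rhodamine substrate followed over time; top concentration of the series differs between compounds; on the % scale 0 is the no-effect control and ±100 the full control effect; nearly all actives have a fitted effect of over 35% in size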)
Chain of Ubiquitin carboxyl-terminal hydrolase 1 (Homo sapiens) (O94782 whole entry, looked up): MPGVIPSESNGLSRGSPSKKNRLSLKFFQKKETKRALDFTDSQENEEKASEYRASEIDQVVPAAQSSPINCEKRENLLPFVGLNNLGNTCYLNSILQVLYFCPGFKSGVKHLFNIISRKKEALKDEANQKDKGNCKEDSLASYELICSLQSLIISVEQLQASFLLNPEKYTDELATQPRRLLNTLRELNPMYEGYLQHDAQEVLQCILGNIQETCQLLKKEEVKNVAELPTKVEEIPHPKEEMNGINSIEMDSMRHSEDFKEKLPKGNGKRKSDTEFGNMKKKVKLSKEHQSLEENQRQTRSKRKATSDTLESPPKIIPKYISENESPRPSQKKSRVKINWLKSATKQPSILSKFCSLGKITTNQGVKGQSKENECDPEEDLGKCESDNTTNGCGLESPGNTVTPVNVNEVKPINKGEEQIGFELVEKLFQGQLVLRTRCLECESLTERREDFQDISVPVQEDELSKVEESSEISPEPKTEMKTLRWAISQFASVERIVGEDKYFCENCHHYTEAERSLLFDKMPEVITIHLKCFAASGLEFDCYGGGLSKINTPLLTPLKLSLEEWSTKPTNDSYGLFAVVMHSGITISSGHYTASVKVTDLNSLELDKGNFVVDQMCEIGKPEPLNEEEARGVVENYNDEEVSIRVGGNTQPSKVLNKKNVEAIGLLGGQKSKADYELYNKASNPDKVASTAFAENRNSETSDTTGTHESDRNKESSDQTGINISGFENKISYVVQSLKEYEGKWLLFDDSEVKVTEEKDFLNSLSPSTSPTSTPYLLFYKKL
Method in brief: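 1nM USP1/UAF1 + cpd, 15 min RT; start w/ Ub-Rho 150nM final; kinetic FL 480/540 nm, 6 reads q60 s. Buffer 50mM HEPES pH 7.8, 0.5mM EDTA, 1mM TCEP, 0.01% Tween-20, 0.1 mg/ml BSA.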

[15] = NFAT Signaling Pathway (AID 444); conditions: Jurkat NFAT-bla M1, carbachol, beta-lactamase ratio, 5 h
Method in brief: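 Jurkat cells with NFAT-driven β-lactamase reporter and co-expressed M1 receptor, stimulated with carbachol (final 1 uM, ~EC50), compound titration, 5 h at 37 °C. CCF4 loaded 1 h at RT; 460/530 nm ratio gave %activity and AC50.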

[16] = target: Cytochrome P450 3A4 (Homo sapiens) (UniProt P08684); experiment: qHTS Assay for Inhibitors and Substrates of Cytochrome P450 3A4 (AID 884; active means well fitted curve in the direction sought with a large enough effect; an effect the other way counts as inactive or inconclusive; further: on the % scale 0 is the no-effect control and ±100 the full control effect; nearly all actives have a fitted effect of over 50% in size)
Method in brief: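 20 nM human CYP3A4 with 25 uM Luciferin-PPXE (at KM) in 200 mM KPO4, preincubated 10 min with compound; NADPH regeneration started a 60 min RT reaction. Luciferin detected by luminescence, normalized to 57 uM ketoconazole as full inhibition.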

[17] = target: Glucocorticoid receptor (Homo sapiens) (UniProt P04150); experiment: GR-GFP Redistribution (AID 450;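 active means compounds whose dose series gives a full or clear partial fitted curve of increased nuclear translocation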; further: potency means the concentration at half of the fitted maximal effect); conditions: U2OS GR-GFP nuclear translocation, laser cytometry, 2 h
[18] = measured here: cell count channel max response
[19] = measured here: lipid channel max response

CC(C)CN1CC[C@@]2(CCCN(C(=O)c3ccncc3)C2)C1
4.49%: max response [7, 19]
-1.41%: max response [7, 18]
inactive: Potency [1] > 11.4 µM | outcome [2] | outcome [3] | Potency [4] > 46 µM | outcome [5] | Potency [6] | activity change, negative = inhibition [7] 2.73% | outcome [8]

c1ccc(CN2CCCC3(CCNCC3)C2)cc1
inactive: Potency [9] > 20 µM | Potency [1] > 11.4 µM | outcome [2] | Potency [10] | outcome [3] | Potency [4] > 46 µM | outcome [5] | Potency [6] | activity change, negative = inhibition [7] 2.49% | outcome [8]
7.81%: max response [7, 19]
3.6%: max response [7, 18]

CN1CCCCC1c1ccc(-c2cccnc2)nc1 (stereo unspecified)
12.4%: max response [7, 18]
inactive: Potency [11] | Potency [12] | Potency [13] | activity change, negative = inhibition [7] 6.38% | Potency [14] | outcome [8]
21.9%: max response [7, 19]

N#Cc1ccc(CN2CCCC3(CCN(C(=O)Oc4ccccc4)CC3)C2)cc1
11.6%: max response [7, 18]
inactive: Potency [1] > 11.4 µM | outcome [2] | Potency [10] | outcome [3] | Potency [4] > 46 µM | outcome [5] | Potency [6] | Potency [11] | activity change, negative = inhibition [7] 1.3% | outcome [8]
16.3%: max response [7, 19]

O=C(c1cnccn1)N1CCC2(CC1)CN(Cc1ccncc1)C2
3.49%: max response [7, 19]
inactive: Potency [1] > 11.4 µM | outcome [2] | activity change, negative = inhibition ([15]; at 7.69 µM (top of the series)) -23.5% | outcome [3] | Potency [4] > 46 µM | outcome [5] | Potency [6] | activity change, negative = inhibition [7] 2.96% | outcome [8]
-1.92%: max response [7, 18]

CN1CCCC2(CCN(C(=O)c3csnn3)CC2)C1
inactive: Potency [1] > 11.4 µM | outcome [2] | Potency [10] | activity change, negative = inhibition ([15]; at 7.69 µM (top of the series)) -27.8% | Potency [4] > 46 µM | outcome [5] | activity change, negative = inhibition [7] -1.92% | outcome [8]
-8.1%: max response [7, 18]
-6.49%: max response [7, 19]

CC(C)NC(=O)N1CCC2(CC1)CCN(C(=O)Oc1ccccc1)CC2
-6.43%: max response [7, 19]
inactive: Potency [1] > 11.4 µM | outcome [2] | Potency [10] | outcome [3] | Potency [4] > 46 µM | outcome [5] | Potency [16] | activity change, negative = inhibition [7] 2.9% | outcome [8]
-12.1%: max response [7, 18]
active: Potency [11] 25.1 µM

CCc1c(C(=O)OC)ncc2[nH]c3cc(OC)c(OC)cc3c12
inactive: activity change, negative = inhibition ([15]; at 38 µM (top of the series)) -26.6% | Potency [17] > 46 µM | Potency [4] > 46 µM | outcome [5] | Potency [6] | outcome [8]
